# Reference: PubChem BioAssay (NCI)
# About 83,000 compounds went through this panel and 20% of them were active in at least one assay; those are over-represented in the sample as a whole.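 Each cell line was grown in a 96-well plate and treated with one concentration of compound for 48 hours. Values below 10 were considered active.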 Values without a mark were called inactive. Activity calls are given as the source filed them.
# Columns and labels:
# Test in all cases: NCI-60 one-dose screen, 48 h (100 = growth as untreated, 0 = no growth, -100 = all killed)
# HCT-15 colon = details: 10 µM
# HT29 colon = details: 10 µM
# SNB-75 CNS = details: 10 µM
# SNB-19 CNS = details: 10 µM
# U251 CNS = details: 10 µM
# PC-3 prostate = details: 10 µM
# SK-MEL-5 melanoma = details: 10 µM
# UACC-62 melanoma = details: 10 µM unless noted
# LOX IMVI melanoma = details: 10 µM
# SK-MEL-28 melanoma = details: 10 µM
# SK-MEL-2 melanoma = details: 10 µM
# SN12C renal = details: 10 µM
# TK-10 renal = details: 10 µM unless noted
# ACHN renal = details: 10 µM
# A498 renal = details: 10 µM
# CCRF-CEM leukemia = details: 10 µM
# MOLT-4 leukemia = details: 10 µM
# UO-31 renal = details: 10 µM
# CAKI-1 renal = details: 10 µM
# EKVX NSCLC = details: 10 µM
Structure (SMILES),growth (HCT-15 colon),growth (HT29 colon),growth (SNB-75 CNS) [%],growth (SNB-19 CNS),growth (U251 CNS) [%],growth (PC-3 prostate),growth (SK-MEL-5 melanoma),growth (UACC-62 melanoma) [%],growth (LOX IMVI melanoma),growth (SK-MEL-28 melanoma) [%],growth (SK-MEL-2 melanoma) [%],growth (SN12C renal),growth (TK-10 renal) [%],growth (ACHN renal) [%],growth (A498 renal),growth (CCRF-CEM leukemia),growth (MOLT-4 leukemia),growth (UO-31 renal) [%],growth (CAKI-1 renal),growth (EKVX NSCLC)
CC1NC(=O)NC1CCCCCC(=O)O (stereo unspecified),98.4%,102%,94,99.8%,94.5,86.4%,102%,96.7,93.3%,115,103,105%,100,101,87.8%,2.23% (active),118%,–,–,–
CC1CC(O)C2C3(C)CCCC2(COC3=O)C12CCC1(CCOC1=O)O2 (stereo unspecified),102%,109%,96.4,108%,102,94%,111%,114,107%,111,117,113%,114,–,71%,104%,114%,93.3,94.7%,–
O/N=C/c1ccc(O)cc1O,89.9%,102%,89.3,96.6%,90.6,86.4%,104%,96.5,105%,107,–,98%,102,95.9,85.9%,86.5%,102%,99,101%,102%
CC(C)(N)COS(=O)(=O)O,103%,113%,91.5,93%,103,95.9%,102%,102,113%,96.3,117,93.6%,115,114,113%,–,96.9%,100,103%,–
O=C(/C=C\c1ccc(O)cc1)c1ccccc1,88.5%,86.8%,81.4,104%,80.7,90.6%,97.3%,94.8,94.4%,103,–,89%,95.2,97.2,114%,–,96.1%,67.8,85.1%,91.3%
C=CCOC(=O)C(=O)OCC=C,100%,101%,102,94.7%,106,97%,98.8%,102,111%,113,–,101%,95.1,100,119%,90.7%,104%,108,136%,132%
Oc1ccccc1-c1nnco1,100%,97.5%,45.5,93.2%,82.9,91.8%,102%,89.9,87.7%,101,–,83.2%,95.4,83,75.9%,89%,90.1%,55,100%,107%
CCCCCCCO,95.6%,132%,106,102%,97.8,105%,99.2%,97.7,99.8%,98.3,134,99.4%,117,92.5,105%,103%,96.4%,82.1,–,–
CCCCNC1(C#N)CCN(Cc2ccccc2)CC1,108%,106%,84.2,91.1%,101,96.1%,107%,95,99.7%,102,–,104%,105,106,78.5%,102%,152%,81.1,76.1%,95.5%
O=[N+]([O-])c1cccc2nsnc12,103%,105%,96.7,98.4%,104,97.3%,94.9%,105,99.7%,114,106,104%,–,105,102%,95.9%,101%,–,114%,–
O=C(Cc1ccccc1)Cc1ccccc1,103%,108%,99.5,101%,96.7,103%,96.5%,97,103%,108,90.1,104%,–,98.1,101%,98.3%,96.7%,98,97.9%,–
Nc1ccc(N)c([N+](=O)[O-])c1,109%,121%,102,99.5%,107,102%,95.2%,98.5,100%,115,–,97.8%,130,102,100%,107%,104%,88.2,106%,110%
CCO/C=C1\SC(=S)N(c2cccc(C)c2)C1=O,101%,102%,80.6,111%,98.6,92.5%,102%,105,104%,104,110,106%,98.9,106,113%,–,95.7%,79.3,101%,–
CCN=c1cc2sc3cc(NCC)c(C)cc3nc-2cc1C,8.95% (active),16.7%,52,4.67% (active),10.7,3.93% (active),-56.9% (active),61.3,2.17% (active),60.4,–,-83.1% (active),–,53,47.7%,14%,8.77% (active),40.5,-56% (active),-7.52% (active)
COc1cc2c(cc1OC)[C@H](C(=O)O)[C@@H](c1ccc(OC(C)C)c(OC)c1)N(C)C2=O,101%,105%,90.4,94.8%,97.3,90%,102%,89.6,94.7%,116,–,90.4%,96.2,96.2,137%,96.6%,94.3%,97.6,80%,92.7%
O=C1C=CC(=O)N1c1ccc(I)cc1Cl,99.9%,100%,103,98.4%,99.5,75.7%,102%,104,101%,107,114,101%,–,104,99.1%,85.9%,128%,94,–,–
COC(=O)Nc1nc2ccc(C(=O)c3cccs3)cc2[nH]1,10.8%,2.02% (active),32.8,29.9%,16.6,22.7%,-21.1% (active),34.2,28.4%,56.3,–,29.6%,61.6,40.5,-1.63% (active),6.93% (active),-13.6% (active),48.8,19.8%,37.8%
O=[N+]([O-])c1ccc(N=Nc2ccc(O)c3ccccc23)cc1,41.2%,79.1%,68.8,39.8%,15.4,14.9%,28.7%,–,18.4%,69,–,35.3%,76.1,47.3,71.8%,–,31.5%,24,–,60%
